In PubChem BioAssay (NCI):
This is part of a sample that, as a whole, favours compounds with a hit. Of some 83,000 tested, about 20% had one in any assay.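 A percent growth of 40 corresponds to 60% growth inhibition; 0 means no net growth; -100 means all cells died. Active threshold: below 10.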 Activity calls are given as the source filed them.

Tested on: HOP-62 NSCLC
Assay: NCI-60 one-dose screen, 48 h (100 = growth as untreated, 0 = no growth, -100 = all killed)
Details: 10 µM unless noted

Row | SMILES | growth
1 | Cc1cccc(C)c1NC(=O)CSC(=S)N1CCCCC1 | 107% (inactive)
2 | O=C(/C=C/c1cccc(O)c1)c1ccccc1O | 94.4% (inactive)
3 | O=C(NO)c1ccc(Cn2c(=O)n(CCc3ccc(O)cc3)c(=O)c3ccccc32)cc1 | 68.1% (inactive)
4 | COc1ccc(O)c(-c2cc(-c3ccc(Cl)cc3)c(C#N)c(=O)[nH]2)c1 | 64% (inactive)
5 | CCC(=O)c1c(C)[nH]c(C)c1C | 77.8% (inactive)
6 | COc1cc(-c2cc3ncccc3c3nc(OCCN(C)C)c4cccnc4c23)cc(OC)c1OC | -45.6% (active)
7 | CC(C)/C=C/CC[C@](C)(O)[C@H]1CC[C@]2(C)[C@@H]1CC[C@@H]1[C@@]3(C)C/C(=C/c4cccc(C(F)(F)F)c4)C(=O)C(C)(C)[C@@H]3CC[C@]12C | 103% (inactive)
8 | O=C(NCN1C(=O)c2cccc3cccc(c23)C1=O)N1CCC(Cc2ccccc2)CC1 | 94% (inactive)
9 | COc1cnc2c(c1)C(=O)c1c-2n(CCCNCCN2CCOCC2)c(=O)c2cc([N+](=O)[O-])ccc12 | -0.313% (active)
10 | CCCCCCCC(=O)SCC/C=C/[C@@H]1CC(=O)NCc2cccc(n2)CN(Cc2ccc3ccccc3c2)CC(=O)N[C@@H](C(C)C)C(=O)O1 | 24% (inactive)
11 | Fc1ccc2nc(-c3cc(-c4ccc5c(c4)OCO5)n[nH]3)[nH]c2c1 | 75.5% (inactive)
12 | Cn1cc(-c2nc(-c3cn(C)c4ncccc34)cs2)c2cc(F)ccc21 | 53.7% (inactive)
13 | NCCn1cc(-c2nc(-c3c[nH]c4ncccc34)cs2)c2ccccc21 | 75.4% (inactive)
14 | COc1ccc(-c2cc(-c3c(C)oc4cc5occc5c(OC)c4c3=O)nc(N)c2C#N)cc1OC | 50.3% (inactive)
15 | CN(C)c1ccc(N)c2ccccc12 | 74.1% (inactive)
16 | CN(C)CCCCC(C(=O)CBr)(c1ccccc1)c1ccccc1 | 51.8% (inactive)
17 | O=C1Nc2ccccc2/C1=C/c1cn(CCCn2c3ccccc3c(=O)c3ccccc32)c2ccccc12 | 80.3% (inactive)
18 | C=C(C)[C@@H]1CC[C@]2(C=NCCCNCCCCNCCCN)CC[C@]3(C)[C@H](CC[C@@H]4[C@@]5(C)CCCNC(C)(C)[C@@H]5CC[C@]43C)[C@@H]12 | 92.9% (inactive)
19 | Cc1nn(-c2ccc(Br)cc2)c2nc3[nH]c(=O)[nH]c(=O)c3nc12 | 120% (inactive)
20 | COc1ccc(-c2nc3c(c(C)nn3-c3ccc(F)cc3)c(=O)[nH]2)cc1 | 58.8% (inactive)

Tested on: NCI-H460 lung
Assay: as above
Details: 10 µM unless noted

Row | SMILES | growth
21 | C=C1C(=O)O[C@H]2[C@H]1CC/C(COC(=O)NCCc1c[nH]c3ccccc13)=C\CC[C@@]1(C)O[C@@H]21 | 54.2% (inactive)
22 | C/C(=N\Nc1cc(C)c2ccccc2n1)c1ccccn1 | -44.7% (active)
23 | COC(=O)CNc1nc(N(C)O)nc(N(C)O)n1 | 17.7% (inactive)
24 | Cc1ccc(-c2nc([P+](c3ccccc3)(c3ccccc3)c3ccccc3)c(N3C[C@H]4C[C@H](C3)c3cccc(=O)n3C4)o2)cc1 | 105% (inactive)
25 | COC(=O)[C@]12CC[C@@H](C)[C@H](C)[C@@H]1C1=CC[C@@H]3[C@@]4(C)CC(=O)[C@H](OC(=O)c5ccco5)[C@@]5(C)COC(=C45)C[C@@]3(C)[C@]1(C)CC2 | 9.59% (active)
26 | COc1ccc(/C=C/C(=O)NCC(C)O)cc1 (stereo unspecified) | 101% (inactive)
27 | Cc1nn(-c2ccc(Cl)cc2)c(=O)n1CCn1cnc2ccccc21 | 107% (inactive)
28 | CN1CCN(CCOc2ccc(-c3cnc4c(-c5ccccc5F)cnn4c3)cc2)CC1 | -63.3% (active)
29 | O=C(NO)c1ccc(Cn2c(=O)n(-c3ccccc3)c(=O)c3ccccc32)cc1 | 39% (inactive)
30 | COc1cccc2c1C(=O)c1c(O)c3c(c(O)c1C2=O)C[C@@](O)(C(=O)CO)C[C@@H]3OC1C[C@H](N)[C@H](O)[C@H](C)O1 (stereo partly specified) | 0.418% (active)
31 | Nc1ccc(Cl)cn1 | 105% (inactive)
32 | CN1CCN(CCOc2ccc(-c3cnc4c(-c5cccc(F)c5)cnn4c3)cc2)CC1 | 1.99% (active)
33 | O=S(=O)(NCCNc1cc(-c2cn(-c3ccccc3)nc2-c2cccc(O)c2)ccn1)c1cccc(F)c1 | 33.1% (inactive)
34 | Cc1cccc(C)c1NC(=O)CSC(=S)N1CCCCC1 | 106% (inactive)
35 | O=C(/C=C/c1cccc(O)c1)c1ccccc1O | 88.2% (inactive)
36 | O=C(NO)c1ccc(Cn2c(=O)n(CCc3ccc(O)cc3)c(=O)c3ccccc32)cc1 | 60.4% (inactive)
37 | COc1ccc(O)c(-c2cc(-c3ccc(Cl)cc3)c(C#N)c(=O)[nH]2)c1 | 69.3% (inactive)
38 | CCC(=O)c1c(C)[nH]c(C)c1C | 55.5% (inactive)

Row | SMILES | growth
39 | COc1cc(-c2cc3ncccc3c3nc(OCCN(C)C)c4cccnc4c23)cc(OC)c1OC | -50.8% (active)
40 | O=C(/C=C/c1cccc2ccccc12)Nc1ncc(Cc2ccccc2)s1 | 2.17% (active)
41 | CC(C)/C=C/CC[C@](C)(O)[C@H]1CC[C@]2(C)[C@@H]1CC[C@@H]1[C@@]3(C)C/C(=C/c4cccc(C(F)(F)F)c4)C(=O)C(C)(C)[C@@H]3CC[C@]12C | 98.6% (inactive)
42 | O=C(NCN1C(=O)c2cccc3cccc(c23)C1=O)N1CCC(Cc2ccccc2)CC1 | 103% (inactive)
43 | COc1cnc2c(c1)C(=O)c1c-2n(CCCNCCN2CCOCC2)c(=O)c2cc([N+](=O)[O-])ccc12 | -55.2% (active)
44 | CCCCCCCC(=O)SCC/C=C/[C@@H]1CC(=O)NCc2cccc(n2)CN(Cc2ccc3ccccc3c2)CC(=O)N[C@@H](C(C)C)C(=O)O1 | 27.6% (inactive)
45 | Fc1ccc2nc(-c3cc(-c4ccc5c(c4)OCO5)n[nH]3)[nH]c2c1 | 40.9% (inactive)
46 | Cn1cc(-c2nc(-c3cn(C)c4ncccc34)cs2)c2cc(F)ccc21 | 15.8% (inactive)
47 | NCCn1cc(-c2nc(-c3c[nH]c4ncccc34)cs2)c2ccccc21 | 89.8% (inactive)
48 | COc1ccc(-c2cc(-c3c(C)oc4cc5occc5c(OC)c4c3=O)nc(N)c2C#N)cc1OC | 32.4% (inactive)
49 | CN(C)c1ccc(N)c2ccccc12 | 52.5% (inactive)
50 | CN(C)CCCCC(C(=O)CBr)(c1ccccc1)c1ccccc1 | 49.5% (inactive)
51 | O=C1Nc2ccccc2/C1=C/c1cn(CCCn2c3ccccc3c(=O)c3ccccc32)c2ccccc12 | 96.3% (inactive)
52 | C=C(C)[C@@H]1CC[C@]2(C=NCCCNCCCCNCCCN)CC[C@]3(C)[C@H](CC[C@@H]4[C@@]5(C)CCCNC(C)(C)[C@@H]5CC[C@]43C)[C@@H]12 | 91.7% (inactive)
53 | CCCCn1c(-c2ccc(O)cc2)cn2c3c(=O)[nH]c(=O)n(C)c3nc12 | 68.6% (inactive)
54 | Cc1nn(-c2ccc(Br)cc2)c2nc3[nH]c(=O)[nH]c(=O)c3nc12 | 108% (inactive)
55 | Cc1cc2nc3c4cc(N)ccc4n(CCN(C)C)c3nc2cc1C | 0.661% (active)
56 | COc1ccc(-c2nc3c(c(C)nn3-c3ccc(F)cc3)c(=O)[nH]2)cc1 | 28.2% (inactive)
